One may read the inhibition as the relative decrease from the control value, in per cent.

In all, about 340,000 compounds went through this assay and about 1,700 (0.5%) were called active. Shown is part of a subset that was picked to be rich in actives. Values without a mark were called inactive.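 The calls were made as follows: active = compounds whose inhibition of the agonist-driven luminescence signal at 20 µM reaches about 50% (limit read from the data); inactive = the rest.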

Sequence of C-C chemokine receptor type 6 (Homo sapiens) (P51684 whole entry, looked up): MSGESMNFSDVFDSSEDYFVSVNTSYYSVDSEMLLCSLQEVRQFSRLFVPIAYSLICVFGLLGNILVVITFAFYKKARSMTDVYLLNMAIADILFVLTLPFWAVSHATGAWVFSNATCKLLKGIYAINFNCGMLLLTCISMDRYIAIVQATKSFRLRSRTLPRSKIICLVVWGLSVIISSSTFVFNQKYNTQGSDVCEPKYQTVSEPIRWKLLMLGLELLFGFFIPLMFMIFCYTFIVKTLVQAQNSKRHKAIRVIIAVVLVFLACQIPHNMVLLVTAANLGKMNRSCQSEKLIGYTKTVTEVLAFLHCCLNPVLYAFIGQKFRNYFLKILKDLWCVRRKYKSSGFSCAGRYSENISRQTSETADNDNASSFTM

This assay addresses C-C chemokine receptor type 6 (Homo sapiens) (UniProt P51684). The assay can be described thus: blockers of CCL20-driven beta-arrestin recruitment to CCR6 – cell-based, CHO-K1, luminescence, uHTS, primary screen (AID 493098).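 Also: cells stimulated with CCL20 at 14 nM final; plate controls were DMSO with CCL20 for no effect and DMSO without agonist for full effect.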 As to conditions: CHO-K1 CCR6 PathHunter beta-arrestin, CCL20-stimulated, at 20 µM, stronger effect = higher value. A general note: Arrestin recruitment assays detect the binding of arrestin to an activated receptor.
Regarding `O=C(C1CCCO1)N(Cc1ccccc1)c1ccccc1` (stereo unspecified), the inhibition was 2.47%.
On to `Cc1cccc(NC(=O)Cc2ccc(Br)cc2)n1`, for which the inhibition is 13.2%.
The same measure for `Cc1nc(SCC(=O)NC2CCCCC2C)c(C#N)c(C)c1C` (stereo unspecified): 13%; for `COC(=O)c1ccc(NC(=O)CSc2nncc3ccc(OC)c(OC)c23)cc1`: -2.84%; for `COC(=O)c1ccc(NC(=S)NN2CCOCC2)cc1`: 1.46%.
Regarding `Cc1ccc(C(=O)NC2CCN(C(=O)Nc3ccc(F)cc3)CC2)cc1`, the inhibition was -8.58%.
In the case of `COCCn1c(SCC(=O)Nc2nc(C)cs2)nnc1C(C)C`, the inhibition is -5.85%.
Take `Cc1csc(SCC(=O)N(c2ccccc2)C(C)C)n1`: the inhibition is 13.7%.
The same measure for `O=C1C=C(NS(=O)(=O)c2ccccc2)C(=O)c2ccccc21`: 29.7%; for `NC(=O)C1(Nc2ccc([N+](=O)[O-])cc2)CCCC1`: 4.74%.
The same measure for `CCOc1ccc(C(=O)NC(=S)Nc2ccc(N3CCOCC3)c(Cl)c2)cc1[N+](=O)[O-]`: 53.9% (active); for `CN(C(=O)CSc1nnc(Nc2ccccc2)s1)C1CCS(=O)(=O)C1` (stereo unspecified): 4%; for `O=[N+]([O-])c1ccc(N(CCO)Cc2ccccc2)c([N+](=O)[O-])c1`: 12.9%.
The same measure for `COc1cc(CN2CC(C)CC(C)C2)cc([N+](=O)[O-])c1O` (stereo unspecified): 5.99%; for `CC(=O)/C(=N\Nc1ccc(Cl)cc1Cl)Sc1cccc2cccnc12`: 65.9% (active); for `CC1(C)CC2CC(C)(CN2c2ncnc3ccc(Br)cc23)C1` (stereo unspecified): 10.7%.
Take `CCCN(C(=O)COC(=O)CNS(=O)(=O)c1ccc(NC(C)=O)cc1)C1CCS(=O)(=O)C1` (stereo unspecified): the inhibition is 4.25%.
In the case of `Cc1cc(C(=O)N2CCC(C(=O)O)CC2)c(C(F)(F)F)o1` it was 4.3%; in that of `O=C1c2ccccc2-c2ncnc3c(N4CCOCC4)cc(N4CCOCC4)c1c23`, 55.9% (active).
In the case of `COc1ccc2oc(=O)cc(-c3cc4ccccc4o3)c2c1` it was 10.7%; in that of `COc1ccc(C(=O)c2oc3ccc(Br)cc3c2NC(C)=O)cc1`, 3.07%; in that of `NS(=O)(=O)c1cc(C(=O)OCC(=O)NNC(=O)c2ccccc2)ccc1Cl`, 0.62%.
On to `O=[N+]([O-])c1cc(Br)c(O)c(/C=N/Nc2nc3ccccc3s2)c1`, for which the inhibition was 54.2% (active).
The same measure for `COc1cc(NS(=O)(=O)c2ccc3ccccc3c2)c2ncccc2c1`: 13.2%.
In the case of `NS(=O)(=O)c1ccc(CCNS(=O)(=O)c2cccc3cccnc23)cc1` it was 12.6%.
With `COc1cc(OC)cc(-c2cc3nc(C4CCN(C(=O)OC(C)(C)C)CC4)cc(=O)n3[nH]2)c1`, the inhibition is -12.3%.
Consider `C/C=C/C=C/C(=O)O`, for which the inhibition is -5.26%.
The same measure for `CCc1ccc(N(C(=O)c2csnn2)C(C(=O)NC2CCCCC2)c2cccnc2)cc1` (stereo unspecified): 18.2%; for `COc1cccc2sc(Nc3nc(C)c(C(C)=O)s3)nc12`: 52.1% (active).
Regarding `CCN1CCC(O)(/C=C/c2ccc(C)cc2)C(C(=O)/C=C/c2ccc(C)cc2)C1` (stereo unspecified), the inhibition was 63.6% (active).
For `CCCOC(=O)c1c(NC(=O)c2cnn3c2NC(c2ccccc2)CC3C(F)(F)F)sc2c1CCCC2` (stereo unspecified), the inhibition was 8.83%.
On to `CN(CC(=O)Nc1ccc(OC(F)F)cc1)S(=O)(=O)/C=C/c1ccccc1`, for which the inhibition was 59.9% (active).
The same measure for `COc1cc(CNc2ncn[nH]2)ccc1OCc1ccccc1C`: -5.7%.
In the case of `CC(=O)NC(CC(=O)Nc1ccc(S(=O)(=O)N2CCOCC2)cc1)c1ccccc1` (stereo unspecified) it was 4.97%.
For the molecule `CN1C=CC=C/C1=C1\SC(=S)N(Cc2ccccc2)C1=O`, the inhibition is 25.3%.
In the case of `COC(=O)C1NN=C(C(=O)c2ccc(Br)cc2)C1c1cccc(Br)c1` (stereo unspecified) it was 52.8% (active); in that of `O=C(Nc1cccc([N+](=O)[O-])c1)Nn1cnnc1`, 12.5%.
With `O=C(NC1CC1)C(Cc1ccccc1)NS(=O)(=O)c1ccccc1F` (stereo unspecified), the inhibition is 6.69%.
As to `CCN1CCN(C(=O)CSc2ccc(C)cc2)CC1`, the inhibition was 6.4%.
In the case of `CC(OC(=O)CN1C(=O)c2ccccc2C1=O)C(=O)c1ccccc1` (stereo unspecified) it was 6.02%.
The same measure for `O=C(Nc1ccc(F)cc1)c1ccc(S(=O)(=O)NCc2cccnc2)cc1`: -1.15%.
Regarding `CCOc1cc(C(=O)OCC(=O)Nc2cccc(C)c2)ccc1OCC(=O)N1CCOCC1`, the inhibition was 1.35%.
As to `COc1cc2c(-c3ccc4c(c3)OCO4)c(-c3ccsc3)oc(=O)c2cc1OC`, the inhibition is 21%.
On to `NCC(=O)c1cccc2ccc[n+]([O-])c12`, for which the inhibition was -4.01%.
Take `O=C(O)c1ccccc1/C=N/Nc1ccc(S(=O)(=O)Nc2ccc(Cl)cc2)cc1[N+](=O)[O-]`: the inhibition is 46.4%.
Turning to `Cc1ccc(-n2c(O)c(C=Nc3ccc(S(=O)(=O)Nc4ncccn4)cc3)c3ccccc3c2=O)cc1C`, the inhibition is 13.7%.
For `COc1ccc(Nc2cc(=O)n(-c3ccccc3)c3c2c(=O)n(C)c(=O)n3C)cc1`, the inhibition is 2.01%.
For `CCCn1c(C2CCCN2c2nc(-c3ccc(OC)cc3)cs2)nc2ccccc21` (stereo unspecified), the inhibition is 22.3%.
In the case of `CCCOC(=O)Cc1c(O)c2ccccc2[nH]c1=O` it was -17.8%.
In the case of `COC(=O)Cc1c(-c2[nH]c3ccccc3c2CC(=O)OC)[nH]c2ccccc12` it was 85.9% (active); in that of `COC(=O)c1ccc(-c2noc(CN(Cc3ccccn3)CC3CCCO3)n2)cc1` (stereo unspecified), 5.23%; in that of `CCN(CC)CCCSc1nc2ccccc2s1`, -12.8%.
Take `O=C(C1CC1)N1N=C(c2ccc(Br)cc2)CC1(O)C(F)(F)F` (stereo unspecified): the inhibition was 2.39%.
For `O=C(CCc1ccccc1)NNC(=O)COc1ccc(Cl)cc1`, the inhibition is 7.8%.
The same measure for `O=C(c1ccc(Cl)cc1)N1N=C(c2ccccn2)CC1(O)C(F)(F)F` (stereo unspecified): 57.1% (active).
As for `COc1ccc(C(=O)NC(=S)NNC(=O)c2c(-c3ccccc3)noc2C)cc1`, the inhibition was 32.9%.
The same measure for `O=C(O)CCN(Cc1ccccc1)S(=O)(=O)c1c(Cl)cccc1Cl`: 4.62%; for `Cc1cc(C)c(C2C3=C(Nc4c2c(C)nn4-c2ccccn2)c2ccccc2C3=O)c(C)c1` (stereo unspecified): 53.2% (active); for `NS(=O)(=O)c1ccc(NC(=S)NNC(=O)c2cccs2)cc1`: 31.7%.
As to `O=C(COC(=O)CCc1c[nH]c(=O)[nH]1)Nc1ccccc1Cl`, the inhibition is -11.7%.
As to `CC1(C)CC[C@]2(C(=O)O)CC[C@]3(C)C(=CCC4[C@@]5(C)CC[C@H](O)C(C)(C)C5[C@H](O)C[C@]43C)[C@@H]2C1` (stereo partly specified), the inhibition is -0.24%.

These data come from PubChem BioAssay AID493098 (Sanford-Burnham Center for Chemical Genomics, 2011).
